Laboratory results taken from PubChem BioAssay (NCATS).
Results filed as inconclusive are left out. A number with no mark means an inactive call. Calls of active or inactive are those of the source. Calls come from the whole dose curve; as a rule, active = well fitted inhibition curve with a large enough effect; inconclusive = small, poorly fitted or top-dose-only effect; inactive = no such curve, though single readings can be large or run the other way.

assay: BET inhibitor-based combinations targeting novel dependencies in MECOM-rearranged (r) AML: SET-2 cell line (AID 2202231); settings: SET-2 AML cells viability, CellTiter-Glo luminescence, 48 h; viability: stronger effect = lower value, concentration not given here;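 for viability: plate controls were DMSO treated cells for no effect and wells without cells for full effect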
How it was run: (§1)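 Readout: CellTiter-Glo luminescence. Exposure: 48 h, 11 concentrations, 500 cells/well. Metric: AUC and within-line Z-AUC after DMSO/empty-well normalization.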
Note: nearly all actives have a fitted effect of over 35% in size.
Potency is the fitted concentration of half-maximal effect.

| SMILES | viability [%] | Potency |
| --- | --- | --- |
| N#CN1CCC[C@@H](n2nc(-c3ccc(Oc4ccc(F)cc4F)cc3)c(C(N)=O)c2N)C1 | 107 | – |
| COc1nc(-c2ccc3c(c2)OCO3)n(-c2ccc(NC(=O)CSc3ccccc3)cc2)n1 | 97.5 | – |
| CN(C)c1ccc(C2Nc3ccc4ccccc4c3C3=C2C(=O)CC(C)(C)C3)cc1Br (centres undefined) | 107 | – |
| O=C(CC12CC3CC(CC(C3)C1)C2)Nc1cccc2nc(NCCNCCO)ccc12 | 114 | – |
| Nc1ncnc2c1c(COc1cccc(Cl)c1)nn2C1CCOCC1 | 99.8 | – |
| O=C(NCCCNC(=O)c1ccc[nH]c1=O)c1cc(-c2ccccc2)on1 | – | 13.2 µM (active) |
| O=C(C1CC1)N1CC[C@@H](Cc2n[nH]c(=O)n2-c2ccc(-c3ccc4occc4c3)cc2)C1 | 95.8 | – |
| C[C@H](c1ccc(F)cc1CCCC(=O)O)N(c1cc(F)ccc1F)S(=O)(=O)c1ccc(Cl)cc1 | 113 | – |
| N#CC1(c2cccc(C(=O)Nc3cc(Oc4ccc5nc(NC(=O)C6CC6)sc5n4)ccc3F)c2Cl)CC1 | 82.7 | – |
| Cc1cccc(-c2[nH]c(CNc3ccccc3F)nc2-c2ccc3ncnn3c2)n1 | 100 | – |

assay: BET inhibitor-based combinations targeting novel dependencies in MECOM-rearranged (r) AML: OCI-AML3 cell line (AID 2202232); settings: CellTiter-Glo luminescence, 48 h; Potency: OCI-AML3 viability; series mostly up to 46 µM; viability (% of control): at the top concentration;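 for viability (% of control): plate controls were DMSO vehicle wells for no effect and wells without cells for full effect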
How it was run: as §1

| SMILES | Potency | viability (% of control) [%] |
| --- | --- | --- |
| Cc1ccc(C(N)=O)cc1Nc1nccc(-c2cn(C(C)C)c3cnccc23)n1 | 7.42 µM (active) | – |
| O=C1CCC[C@@H]2[C@H]3CCC[N+]4([O-])CCC[C@@H](CN12)[C@@H]34 (some centres undefined) | – | 109 |
| CS(=O)(=O)CCNCc1ccc(-c2ccc3ncnc(Nc4ccc(OCc5cccc(F)c5)c(Cl)c4)c3c2)o1 | 23.5 µM (active) | – |
| CCS(=O)(=O)c1cccc(-c2cc(C(=O)NC3CCN(C)CC3)c(C)c3[nH]c4ncc(C)cc4c23)c1 | 1.48 µM (active) | – |
| FC(F)(F)c1ccc(Nc2nc(-c3c(C(F)(F)F)nc4ccccn34)cs2)cc1 | 0.417 µM (active) | – |
| Cc1cc2c(F)c(Oc3ncnn4cc(OCC(C)OC(=O)C(C)N)c(C)c34)ccc2[nH]1 (centres undefined) | 11.8 µM (active) | – |
| CCn1nc(C2CCN(C(=O)CCO)CC2)nc1-c1cnc(N)c(-c2nnc(C(C)(C)C)o2)n1 | 1.18 µM (active) | – |
| Cc1nn(Cc2ccccc2Cl)c(C)c1CN(C)CC(O)COc1ccc(Cl)cc1 (centres undefined) | 16.6 µM (active) | – |
| CC1(C)[C@@H](O)CC[C@]2(C)[C@H]3C(=O)C=C4[C@@H]5C[C@@](C)(C(=O)O)CC[C@]5(C)CC[C@@]4(C)[C@]3(C)CC[C@@H]12 | – | 92.7 |
| Cc1[nH]c2ccc(F)cc2c1-c1nc2c3cccnc3c3ncccc3c2[nH]1 | 0.679 µM (active) | – |
| COCCOc1ccc2c(c1)ncn2-c1ccc2cccc(N3CCC(N)CC3)c2n1 | 9.34 µM (active) | – |
| CC1=C(C(=O)Nc2cc3cn[nH]c3cc2F)C(c2ccc(Cl)cc2F)N=C(c2ccnc(Cl)c2)N1 (centres undefined) | 16.6 µM (active) | – |
| COc1ccc(Cl)c(Nc2ncnc3cc(OCC4CCN(C)CC4)c(OC)cc23)c1 | 29.5 µM (active) | – |
| Fc1ccc(-c2nc(-c3ccccc3F)[nH]c2-c2ccncc2)cc1 | – | 88.1 |
| CC(C)(O)CC(=O)NCCn1ccc2ncnc(Nc3ccc(Oc4cccc(C(F)(F)F)c4)c(Cl)c3)c21 | 16.6 µM (active) | – |
| COc1cc2c(Oc3ccc4[nH]c(C)cc4c3F)ncnc2cc1OCCCN1CCCC1 | 13.2 µM (active) | – |
| Cc1cnc(Nc2ccc(F)cc2Cl)nc1-c1c[nH]c(C(=O)N[C@H](CO)c2cccc(Cl)c2)c1 | 4.68 µM (active) | – |
| CC1=C[C@@H]2[C@@H]([C@@H](O)C[C@@]3(C)[C@H]2C[C@@H](C)[C@]3(O)C(=O)CO)[C@@]2(C)Cc3cnn(-c4ccccc4)c3C=C12 | 18.6 µM (active) | – |
| Cc1ccc(Nc2nccc(N(C)c3ccc4c(C)n(C)nc4c3)n2)cc1S(N)(=O)=O | 16.6 µM (active) | – |
| Clc1ccc(C2(c3ccc(-c4cn[nH]c4)cc3)CCNCC2)cc1 | 18.6 µM (active) | – |
| Cc1ccc(NC(=O)Nc2cc(C(F)(F)F)ccc2F)cc1Nc1ccc2c(c1)NC(=O)/C2=C\c1ccc[nH]1 | 20.9 µM (active) | – |
| O=C(Nc1ccc(OC(F)(F)F)cc1)c1sccc1NCc1ccnc2ccccc12 | 5.25 µM (active) | – |
| CC1=C(C(=O)Nc2cc3cn[nH]c3cc2F)C(c2ccc(C(F)(F)F)cc2)CC(=O)N1 (centres undefined) | 2.95 µM (active) | – |
| C=C1C[C@@]2(O)O[C@@]3(C[C@H]2C(C)C)[C@@H](C)CC[C@@H]13 | – | 97.7 |
| O=C(Nc1ccc(-c2ccnc(Nc3ccc(N4CCOCC4)cc3)n2)cc1)C1CCCN1 (centres undefined) | 16.6 µM (active) | – |
| Cc1[nH]c(/C=C2\C(=O)Nc3ccc(F)cc32)c(C)c1C(=O)NCCN1CCCC1 | 8.11 µM (active) | – |
| COc1cc(N2CCC(N3CCN(C)CC3)CC2)ccc1Nc1ncc(Cl)c(Nc2ccccc2P(C)(C)=O)n1 | 0.742 µM (active) | – |
| CC(C)[C@@H](CS(=O)(=O)C(C)C)N1C(=O)[C@@](C)(CC(=O)O)C[C@H](c2cccc(Cl)c2)[C@H]1c1ccc(Cl)cc1 | 2.35 µM (active) | – |
| CC(C)(O)c1cc2nc(-c3cnc(N)nc3)nc(N3CCOCC3)c2s1 | 1.32 µM (active) | – |
